The whole screen tested about 320,000 compounds, of which about 7,600 (2.4%) were called active. Entries that show only a call come without a potency. Not shown: some 3% with an inconclusive outcome. Calls follow the shape of the dose curve; as a rule, active = well fitted activation curve with a large enough effect; inconclusive = small, poorly fitted or top-dose-only effect; inactive = no such curve, though single readings can be large or run the other way. Many of the other results were omitted from the sample, so actives are more common in it than they were.
Potency is read from the fitted curve at half-maximal effect.

This experiment is described as follows: qHTS Assay for NPC1 Promoter Activators. Also: nearly all actives have a fitted effect of over 60% in size.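 As to activation: reporter is driven by a mutant NPC1 promoter.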 The settings on record: Huh7 NPC1 promoter luciferase reporter, 24 h; series mostly up to 9.22 µM. In short, it runs like this: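 Readout is luciferase luminescence, reflecting NPC1 promoter activation in stably transfected Huh7 cells after 24 h compound exposure at 37 °C in reduced-serum medium with 10% FBS.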
(In general: Quantitative high-throughput screening tests each substance at several concentrations.)
In the case of `O=C(O)c1ccccc1C(=O)Nc1nc(-c2ccccc2)cs1`, the Potency result is “inactive”.

For the molecule `Cc1cc(C(=O)OCC(=O)Nc2ccccc2Cl)c(C)o1`, the Potency result was “inactive”.

On to `COc1ccc(S(=O)(=O)N2CCN(C(C)C(=O)Nc3ccc(C(C)C)cc3)CC2)cc1` (centres undefined), for which the Potency result is “inactive”.

Take `CC(=O)c1c(C)[nH]c(C(=O)OCC(=O)Nc2c(C)n(C)n(-c3ccccc3)c2=O)c1C`: the Potency entry was “inactive”.

On to `N#Cc1c(NC(=O)C2CCCO2)sc2c1CCCCC2` (centres undefined), for which the Potency was 3.55 µM (active).

For `CC(OC(=O)c1cc2ccccc2o1)C(=O)Nc1ccc(N2CCOCC2)cc1` (centres undefined), the Potency result was “inactive”.

Regarding `CCc1ccccc1NC(=O)CN(C)C(=O)c1cc(C2CC2)nn1-c1ccccc1`, the Potency entry was “inactive”.

In the case of `CCOc1ccc(NC(=O)CN(C)C(=O)CSc2ccccc2)cc1OCC`, the Potency result was “inactive”.

Turning to `COc1ccccc1-c1cc(C(=O)NCCCn2ccnc2)no1`, the Potency result was “inactive”.

For `Cc1ccc(NS(=O)(=O)c2ccc3c(c2)CC(=O)N3)cc1Cl`, the Potency result is “inactive”.

With `CSc1ccccc1OCc1cc(C(=O)N2C[C@H]3CC[C@H]2C3)no1`, the Potency was 2.82 µM (active).

For `O=C(Nc1ccccc1)c1nnsc1S(=O)(=O)c1ccc(Cl)cc1`, the Potency entry is “inactive”.

For the molecule `COc1ccc(Cl)cc1C(=O)OCC(=O)NCc1cccs1`, the Potency result is “inactive”.

Take `CCOc1ccccc1-c1cc(C(=O)N2CCOCC2)c2ccccc2n1`: the Potency result is “inactive”.

Take `N#Cc1cccc(NC(=O)C2CCCN(C(=O)c3ccc(Cl)cc3)C2)c1` (centres undefined): the Potency result is “inactive”.

In the case of `Nc1ncc(CN2CCCC(C(=O)Nc3ccc(-c4ccco4)cc3)C2)cn1` (centres undefined), the Potency entry is “inactive”.

As for `CC(=O)c1ccc(OC(=O)N2CCOCC2)cc1`, the Potency result is “inactive”.

With `CC(=O)c1ccc(NC(=O)c2cc(-c3cccs3)on2)cc1`, the Potency result is “inactive”.

Take `CCN1/C(=C/c2ccc3ccc(C)cc3[n+]2CC)Sc2ccccc21`: the Potency entry was “inactive”.

Regarding `CCc1ccc(OCC(=O)OC(C)C(=O)NC2CC2)cc1` (centres undefined), the Potency entry is “inactive”.

For the molecule `OCCN1CCN(C(=S)c2ccc(-c3ccccc3)cc2)CC1`, the Potency result is “inactive”.

On to `O=C(CNC(=O)c1ccc2ccccc2c1)Nc1ncccc1O`, for which the Potency entry is “inactive”.

As for `CC(=O)c1c(C)[nH]c(C(=O)COc2ccc3c(C)cc(=O)oc3c2)c1C`, the Potency entry is “inactive”.

As to `CC1(C)Cc2ccccc2/C(=C/C(=O)c2ccccc2)N1`, the Potency result was “inactive”.

For `CSCCC(NC(=O)c1ccco1)C(=O)NCCc1ccc(F)cc1` (centres undefined), the Potency result is “inactive”.

`Cc1ccc(C)c(NC(=S)NNC(=O)c2csc(C)c2)c1`: the Potency result is “inactive”.

With `Nc1c(C(=O)Nc2ccc3c(c2)OCCO3)nnn1Cc1ccccc1`, the Potency is 3.16 µM (active).

With `NC(=O)COC(=O)/C=C/c1ccc2ccccc2n1`, the Potency entry is “inactive”.

In the case of `CCCCN(C(=O)C1CCC1)c1c(N)n(Cc2ccccc2)c(=O)[nH]c1=O`, the Potency result was “inactive”.

In the case of `Cc1ccc(SCCC(=O)NC(C(C)C)C(C)C)cc1`, the Potency entry is “inactive”.

Take `CCc1ccc(NC(=O)N2CCc3ccccc3C2)cc1`: the Potency was 2.24 µM (active).

Regarding `CCCCCC(=O)Nc1ccc(-c2cn3cccnc3n2)cc1`, the Potency result is “inactive”.

Regarding `O=C(CSc1n[nH]c(-c2cccs2)n1)N1CCCCC1`, the Potency entry was “inactive”.

As for `COc1ccccc1-c1nn(Cc2ccccc2)cc1C(=O)N1CCN(c2ncccn2)CC1`, the Potency result was “inactive”.

As for `CC(C)CNC(=O)C(=O)NCc1ccccc1`, the Potency result is “inactive”.

As for `Nc1c(C(=O)NCc2ccccc2)sc2nc3c(cc12)C(=O)CCC3`, the Potency result was “inactive”.

Take `Cc1cc(C)cc(NC(=O)C(OC(=O)c2ccc(O)cc2)c2ccccc2)c1` (centres undefined): the Potency entry was “inactive”.

Take `CCc1ccc2oc(-c3ccc(N)cc3)nc2c1`: the Potency was 0.708 µM (active).

Regarding `COc1ccccc1NC(=O)CSc1nnc(CNC(=O)c2ccccc2F)o1`, the Potency entry is “inactive”.

As to `Nc1[nH][nH]c(=O)c1N=Nc1ccc2c(c1)OCO2`, the Potency is 2.82 µM (active).

As to `CCOc1ccc(S(=O)(=O)NCCC(=O)NCC2CCCO2)cc1` (centres undefined), the Potency entry was “inactive”.

For the molecule `Cc1cc2nc(SCCN3CCOCC3)[nH]c2cc1C`, the Potency is 3.98 µM (active).

On to `Cc1cccc(NC(=O)CN2CCN(CC(=O)NCC3(N4CCCCC4)CCCCC3)CC2)c1C`, for which the Potency result was “inactive”.

For the molecule `O=C(Nc1ccc(C(=O)N2CCCCC2)cc1)c1cccc([N+](=O)[O-])c1`, the Potency entry was “inactive”.

Take `CC(=O)Nc1cccc(-c2cnc3ccccc3n2)c1`: the Potency was 2.82 µM (active).

`O=C(c1cc(-c2ccc(F)cc2)on1)N1CCN(c2ccc(F)cc2)CC1`: the Potency entry was “inactive”.

Regarding `O=C(NCc1ccncc1)c1cccc(NS(=O)(=O)c2ccc(F)c(F)c2)c1`, the Potency entry was “inactive”.

Turning to `O=C(NNC(=O)c1cccc(S(=O)(=O)Nc2ccc(Cl)cc2)c1)c1ccc(=O)[nH]c1`, the Potency entry is “inactive”.

Take `O=C(O)c1cccc(N=NN2CCCCCC2)c1`: the Potency is 0.1 µM (active).

Turning to `COC(=O)CNS(=O)(=O)c1ccc(Cc2ccc(S(=O)(=O)NCC(=O)OC)cc2)cc1`, the Potency is 0.631 µM (active).

Take `O=C(CCNC(=O)c1ccccc1)Nc1nc2ccccc2s1`: the Potency entry was “inactive”.

With `Cc1c(CCC(=O)O)c(=O)oc2cc3occ(-c4ccccc4)c3cc12`, the Potency entry is “inactive”.

As to `COc1ccc(-c2nc(-c3ccccc3)no2)c(OC)c1`, the Potency is 3.55 µM (active).

For the molecule `CCN(c1ccccc1)S(=O)(=O)c1cc(C(=O)NCc2ccccn2)ccc1C`, the Potency entry was “inactive”.

On to `CCCn1c(=O)c(C(=O)Nc2cc(C)ccn2)c(O)c2ccccc21`, for which the Potency entry was “inactive”.

With `CC(C)Cc1nnc(NC(=O)CCNC(=O)c2ccccc2Cl)s1`, the Potency entry was “inactive”.

As to `Cc1ccc(C(=O)OCC(=O)NCc2cc(C)c(O)c(C)c2)cc1S(=O)(=O)N1CCCCC1`, the Potency result is “inactive”.

For `COc1ccc(N=C(C)c2sc3ccccc3c2O)cc1`, the Potency was 0.708 µM (active).

`CCOC(=O)c1ccccc1NC(=O)COC(=O)C(Cc1c[nH]c2ccccc12)NC(C)=O` (centres undefined): the Potency entry is “inactive”.

For the molecule `CCOC(=O)c1cc(-c2ccccc2C)n(Cc2cc(C)no2)n1`, the Potency entry was “inactive”.

Take `O=C(Nc1ccccc1N1CCOCC1)c1csc2c1CCCC2`: the Potency entry is “inactive”.

Consider `COc1ccc(C(=O)NNC(=O)c2cnccn2)cc1[N+](=O)[O-]`, for which the Potency result was “inactive”.

Regarding `O=C(CN1CCc2cc3c(cc2C1)OCCCO3)Nc1ccccc1`, the Potency result was “inactive”.

In the case of `Cc1ccccc1-c1nnn(CC(=O)c2ccc(S(=O)(=O)N3CCCC3)cc2)n1`, the Potency entry was “inactive”.

`COc1ccc(CCC(=O)N2CCN(S(=O)(=O)c3ccc(OC)cc3)CC2)cc1`: the Potency result was “inactive”.

Regarding `Cc1ccc(/C(N)=N/OC(=O)COc2ccc(Cl)c(C)c2)cc1`, the Potency entry was “inactive”.

As to `COc1ccc(Nc2ncc(F)c(N3CCOCC3)n2)cc1`, the Potency is 1.26 µM (active).

Take `CCOC(=O)c1cc(C(C)C)sc1NC(=O)COC(=O)c1nccnc1N`: the Potency entry was “inactive”.

Turning to `COc1ccc(/C=N/OCc2ccccc2C#N)c(OC)c1`, the Potency is 3.98 µM (active).

For the origin of these results see PubChem BioAssay AID485313 (National Center for Advancing Translational Sciences (NCATS), 2010).
